Results on 53 molecules are retold here after ChEMBL document CHEMBL3988442, “University of Dundee, Small-Polar-MMV Screening Library” (2021).

Out of some 69,000 compounds screened, about 30 (0.04%) showed an effect of 50% or more. This is one part of a sample in which strong results are shown more often than they occur.

The experiment concerns the target T1, Histidine--tRNA ligase (Trypanosoma cruzi (strain CL Brener)) (UniProt Q4DA54).
T1 sequence (whole entry): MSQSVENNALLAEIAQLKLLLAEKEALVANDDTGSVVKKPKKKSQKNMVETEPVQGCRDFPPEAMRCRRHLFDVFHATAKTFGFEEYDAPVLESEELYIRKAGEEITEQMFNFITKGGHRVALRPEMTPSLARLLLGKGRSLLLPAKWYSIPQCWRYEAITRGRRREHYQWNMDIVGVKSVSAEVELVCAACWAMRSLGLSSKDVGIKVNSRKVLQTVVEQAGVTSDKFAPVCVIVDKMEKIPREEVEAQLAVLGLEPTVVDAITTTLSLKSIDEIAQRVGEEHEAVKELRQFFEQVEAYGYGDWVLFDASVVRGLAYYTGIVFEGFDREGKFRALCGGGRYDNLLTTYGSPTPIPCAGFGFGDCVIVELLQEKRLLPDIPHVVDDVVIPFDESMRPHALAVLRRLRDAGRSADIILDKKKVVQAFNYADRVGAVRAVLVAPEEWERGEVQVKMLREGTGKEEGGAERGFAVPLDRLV
The experiment can be described thus: Trypanosoma cruzi histidyl tRNA synthetase (Tc-HisRS). Type of experiment: functional. Also on record: scale not given: direction of the effect not stated beside the values. As to conditions: 30 µM.
Turning to `CCN(CC)c1ccc2ccc(C(=O)NC3CC3)cn12`, the Percent Effect was 36.8%.

With `COc1cccc(C2CC(=O)Nc3nc(N)sc32)c1OC` (stereo not drawn), the Percent Effect came to 70.7%.

Turning to `CC(C)(C)c1nc(CNC2CCCN(c3cccnn3)C2)no1` (stereo not drawn), the Percent Effect is 0.595%.

As for `CNc1nc2c(s1)C(c1cccc(F)c1F)CC(=O)N2` (stereo not drawn), the Percent Effect amounted to 3.26%.

Take `Cc1cccnc1CN1CCN(CC(=O)N(C)C)[C@@H]2CS(=O)(=O)C[C@@H]21`: the Percent Effect turned out to be 7.03%.

Regarding `CC1CCN(c2ccc(C(=O)N3CCCC3c3ccc[nH]3)cn2)CC1` (stereo not drawn), the Percent Effect is 66.8%.

On to `CS(=O)(=O)N1C[C@H]2C[C@H](C(=O)N3CCOCC3)[C@@H](C1)O2`, for which the Percent Effect is 4.85%.

For `O=C(NC1CC1)[C@@]12CCO[C@@H]1CCN(Cc1ccc3c(c1)OCO3)C2`, the Percent Effect turned out to be 1.11%.

Consider `O=C(C1CCCC1)N1C[C@@H](c2ccsc2)[C@@H]2CN(C3CCCC3)CC[C@@H]21`, for which the Percent Effect was 41.7%.

For `COCCNC(=O)c1ccc2ccc(N(C)CC3CC3)n2c1`, the Percent Effect is 26.4%.

On to `O=C1C[C@H]2[C@@H](CCN2C(=O)Cc2cccs2)N1Cc1cccnc1`, for which the Percent Effect was found to be 0.752%.

`CC(C)CN1C(=O)CO[C@@H]2CN(C(=O)CC(F)(F)F)C[C@H]21`: the Percent Effect is 7.53%.

As to `CC(C)=CCN1C(=O)[C@H]2CC[C@@H]1CN(c1ncccc1C(N)=O)C2`, the Percent Effect is -2.41%.

For `CN(C)C(=O)COC[C@H]1CC[C@@H]2[C@@H](CCN2Cc2ccco2)O1`, the Percent Effect came to 7.04%.

Consider `CN(Cc1cccnc1)C[C@H]1OC[C@@H]2CCN(c3ncccn3)C[C@@H]21`, for which the Percent Effect was -3.09%.

`O=C(N1CCOCC1)[C@@]12CCO[C@@H]1CCN(CC1CCCC1)C2`: the Percent Effect came to 0%.

`COc1cccc(C2CC(=O)Nc3nc(N4CCOCC4)sc32)c1OC` (stereo not drawn): the Percent Effect was determined as 65.2%.

For `Cn1nc(Cn2ccnc2)c2c1CN(c1ncccn1)C2`, the Percent Effect was 2.15%.

With `c1ccc(CNc2ncc(CN3CCCN4CCC[C@H]4C3)cn2)cc1`, the Percent Effect came to 48.1%.

As for `O=C(c1ccsc1)N1C[C@@H]2CCN(c3cccnc3)C[C@@H]2C1`, the Percent Effect stood at -1.97%.

For `CCN(CC)CCNC(=O)CCc1c(C)nn(-c2ccccc2Cl)c1C`, the Percent Effect is 0%.

`O=C(c1ccccn1)N1C[C@@H]2CC[C@H](C1)N(C(=O)CCc1cccs1)C2`: the Percent Effect amounted to 5.02%.

For `CN(Cc1cccs1)C1CCC[C@@H]2CN(C(=O)c3cccn3C)C[C@H]12` (stereo partly drawn), the Percent Effect amounted to 5.06%.

Consider `COCCN1CCN(Cc2nccs2)[C@H]2CS(=O)(=O)C[C@H]21`, for which the Percent Effect amounted to 4.08%.

In the case of `Cc1ncccc1NC(=O)[C@@H]1CCO[C@@H]2CCN(c3ccccc3)C[C@@H]21`, the Percent Effect is 7.26%.

Turning to `CCN1CCN(S(=O)(=O)N2CCc3ccccc3C2)[C@H]2CS(=O)(=O)C[C@H]21`, the Percent Effect was 1.32%.

For `COc1cccn(CC(=O)N2CCC3(CCNCC3)C2)c1=O`, the Percent Effect was 10.9%.

Turning to `CCN1C(=O)COC[C@@H]1[C@H](O)c1ccc(NC(=O)COC)cc1`, the Percent Effect worked out at -5.47%.

Regarding `O=C(C1CCOCC1)N1C[C@H]2CCC[C@@]2(COc2cccnc2)C1`, the Percent Effect was determined as 12.8%.

For `COCCNC(=O)c1ccc2ccc(N3CCN(CC4CC4)CC3)n2c1`, the Percent Effect worked out at 38.8%.

As for `CCCn1cc(NC(=O)c2ccc(S(=O)(=O)CC)cc2)ccc1=O`, the Percent Effect was 35%.

Turning to `O=C(Nc1cccnc1)[C@H]1CO[C@H]2CCN(c3ncc(F)cn3)C[C@H]2C1`, the Percent Effect came out at 8.11%.

As to `CS(=O)(=O)N1CCN(c2ccc3ccc(C(=O)NC4CC4)cn23)CC1`, the Percent Effect turned out to be 52.4%.

`c1cnc(N2CCC3(CC2)CN(CC2CC2)c2ccccc23)nc1`: the Percent Effect came out at 66.2%.

In the case of `CC(C)COC[C@@H]1CC[C@H]2[C@H](CCN2C(=O)c2ccncc2F)O1`, the Percent Effect came out at -2.8%.

Take `Cn1nccc1C(=O)N1CCN(C(=O)C2CC2)[C@@H]2CS(=O)(=O)C[C@@H]21`: the Percent Effect is 4.47%.

Turning to `CN(C)C(=O)N1CCN(c2ccc3ccc(C(=O)NC4CC4)cn23)CC1`, the Percent Effect was found to be 36.9%.

As for `Cc1ccc(N2CCC3(CC2)COCCN(c2nccs2)C3)nn1`, the Percent Effect is 62.3%.

As for `O=C(NCc1cnn2cccnc12)c1cccc(CC2CCNCC2)c1`, the Percent Effect was 85.5%.

As for `COc1ccc(C)cc1CN1CCC(c2cc3ncccc3cn2)CC1`, the Percent Effect is 66.2%.

For `CCN(CC)CCNC(=O)CCc1c(C)nn(-c2ccccc2Br)c1C`, the Percent Effect is 61.4%.

Turning to `O=C(c1ccsc1)N1C[C@H]2CN(Cc3cccc(F)c3)C(=O)[C@H]2C1`, the Percent Effect amounted to 7.84%.

Turning to `COc1ccc(N2Cc3nc(N4CCCC4)ncc3C2=O)cc1Cl`, the Percent Effect worked out at -3.73%.

For `Cc1ccc(CN2CCC[C@]3(C(=O)O)CN(CC4CC4)C[C@@H]3C2)s1`, the Percent Effect worked out at -3.17%.

Regarding `COc1ccc(C(C)C)cc1C1CC(=O)NCc2nc(N(C)C)sc21` (stereo not drawn), the Percent Effect turned out to be 7.85%.

In the case of `CCOC(=O)[C@]12CCCN(Cc3ccco3)C[C@H]1CN(S(C)(=O)=O)C2`, the Percent Effect was 1.68%.

Turning to `c1ccc2c(c1)N(CC1CCOC1)CC21CCN(c2cnccn2)CC1` (stereo not drawn), the Percent Effect was found to be 29.6%.

`Cc1nc(CN2C(=O)CC[C@@H]3[C@H]2CCN3C(=O)c2ccno2)cs1`: the Percent Effect was 8.87%.

Take `Cc1ccc(C(=O)N2CC[C@@H]3[C@H]2CCC(=O)N3c2ccccc2)o1`: the Percent Effect came out at 2.73%.

`NC1CCN(C2CCN(c3ccc(-c4ccco4)cc3)CC2)CC1`: the Percent Effect is 43.5%.

Take `Cc1nnc(NC(=O)NCc2ccoc2)s1`: the Percent Effect was determined as 7.43%.

As for `CN1C(Cn2cccn2)C[C@@H]2CN(Cc3cnn(C)c3)CC[C@@H]21` (stereo partly drawn), the Percent Effect turned out to be 7%.

Turning to `O=C1CC[C@H]2[C@H](CCN2C(=O)C2CCCO2)N1Cc1ccncc1` (stereo partly drawn), the Percent Effect was -3.83%.
